According to PubChem BioAssay (NCI):
About 83,000 compounds went through this panel and 20% of them were active in at least one assay; those are over-represented in the sample as a whole.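 Compound tested at a single concentration for 48 hours in 96-well plates; a percent growth value below 10 was scored as active.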 Values without a mark were called inactive. The source made the active and inactive calls.

Test system: SR leukemia
Experiment: NCI-60 one-dose screen, 48 h (100 = growth as untreated, 0 = no growth, -100 = all killed)
Details: 10 µM unless noted

SMILES | growth
Cc1ccc(NC(=O)c2ccc(CN3CCN(C)CC3)c(C(F)(F)F)c2)cc1Oc1ccc(-c2[nH]nc3ncnc(N)c23)cc1 | 2.87% (active)
COc1ccc([C@H]2c3[nH]c4ccccc4c3C[C@@H]3C(=O)N(C4CCN(Cc5ccccc5)CC4)CC(=O)N23)c(OC)c1 | 29.9%
IP(CCCSc1n(Cc2ccc3ccccc3c2)c(-c2ccccc2)c(-c2ccccc2)[n+]1Cc1ccc2ccccc2c1)(c1ccccc1)(c1ccccc1)c1ccccc1 | 5.94% (active)
O=C1NC(=O)c2c1c1c3ccccc3ccc1c1[nH]c3ccccc3c21 | -9.49% (active)
COc1cc(/C=N/n2cnc3oc(-c4ccccc4)cc3c2=N)cc(CN2CCN(C)CC2)c1O | 35.2%
COC1=C(c2ccccc2)C(=O)C(OC)=C(c2ccccc2)C1=O | 79.8%
Cc1ccc(-c2csc(N/N=C/c3nc4ccccc4n3C3CC3)n2)cc1 | 25.1%
CC(C)=CCc1c(O)c(CC=C(C)C)c2c(c1O)C(=O)C1=C[C@@H]3C[C@H]4C(C)(C)O[C@@](C/C=C(\C)C(=O)O)(C3=O)[C@@]14O2 | -4.41% (active)
CN1CCN(c2nc(-c3csc(-c4ccncc4)n3)cc3ccccc23)CC1 | -18.2% (active)
CN1C(=O)N(C)C2C1NN=c1s/c(=C\c3ccccn3)c(=O)n12 (stereo not drawn) | 114%
CC(C)SC1=NC(=C(C(=N1)NC2=ClC=CC=C2)C#N)C3=CC=CC=C3 | 69.3%
CC(=O)NC(C)(C)C(=O)N[C@@H](C)C(=O)NC(C)(C)C(=O)N[C@@H](C)C(=O)NC(C)(C)C(=O)N[C@@H](C)C(=O)N[C@@H](CCC(N)=O)C(=O)NC(C)(C)C(=O)N[C@H](C(=O)NC(C)(C)C(=O)NCC(=O)N[C@@H](CC(C)C)C(=O)NC(C)(C)C(=O)N1CCC[C@H]1C(=O)N[C@H](C(=O)NC(C)(C)C(=O)NC(C)(C)C(=O)N[C@@H](CCC(N)=O)C(=O)N[C@@H](CCC(N)=O)C(=O)N[C@H](CO)CC1CCCCC1)C(C)C)C(C)C | 43.6% [5 µM]
Clc1ccc(-c2csc(N/N=C/c3nc4ccccc4n3C3CC3)n2)cc1 | 96.6%
O=C(NCCCNc1cc(-c2cn(-c3ccccc3)nc2-c2cccc(O)c2)ccn1)Nc1cc(C(F)(F)F)cc(C(F)(F)F)c1 | 53.9%
COc1ccc(-c2ccc3c4c(cccc24)C(=O)N(N2C(=O)c4cccc5cccc(c45)C2=O)C3=O)cc1 | 95.3%
Cc1cc(C(=O)Nc2ccc(SC#N)cc2)c(C)o1 | 5.44% (active)
Oc1ccc(CSc2nnc(-c3cnccn3)o2)c2cccnc12 | 20.5%
O=C(O)c1ccc(-n2cc(CNc3ccc(Cl)cc3)c(-c3ccc(F)cc3)n2)cc1 | 121%
Cc1cn(-c2cc(NC(=O)c3cncc(C#Cc4cnc5ccc(OCCCS(C)(=O)=O)nn45)c3)cc(C(F)(F)F)c2)cn1 | 2.78% (active)

SMILES | growth
N/C(=N\OC(=O)CSc1nc2ccccc2s1)c1ccc2ccccc2c1 | 117%
Nc1nc(-c2cccc([N+](=O)[O-])c2)c(N=Nc2cccc(Cl)c2)s1 | 31.4%
CC[C@@](C)(NC(=O)C(C)(C)NC(=O)[C@@H](NC(=O)[C@@H]1CCCN1C(=O)C(C)(C)NC(=O)[C@H](CC(C)C)NC(=O)CNC(=O)C(C)(C)NC(=O)[C@@H](NC(=O)C(C)(C)NC(=O)[C@H](CCC(N)=O)NC(=O)[C@H](C)NC(=O)C(C)(C)NC(=O)[C@H](C)NC(=O)C(C)(C)NC(=O)[C@@H]1CCCN1C(=O)C(C)(C)NC(C)=O)C(C)C)C(C)C)C(=O)N[C@@H](CCC(N)=O)C(=O)N[C@@H](CCC(N)=O)C(=O)N[C@H](CO)Cc1ccccc1 | 22.2% [4.25 µM]
COc1ccc(-c2nn(-c3ccccc3)cc2/C=C/C(=O)c2ccc(NC(=O)CCCCCCC(=O)NO)cc2)cc1 | 110%
Nc1ccc(-c2nnc(SCc3ccc(O)c4ncccc34)o2)cc1 | 18.8%
O=C1Nc2ccc(Cl)cc2/C1=C/c1ccc(OCc2ccc(Br)cc2F)cc1 | 97.2%
C=C1C(=O)O[C@@H]2/C=C(/C)C3=CC(=O)[C@@](C)(C[C@H](OC(=O)/C(C)=C\C)[C@@H]12)O3 | 2.49% (active)
O=C(CCCCCCN1CC(=O)N2[C@@H](c3cccc(Cl)c3)c3[nH]c4ccccc4c3C[C@H]2C1=O)NO | 39.5%
CS(=O)(=O)c1ccc(-c2nn(-c3ccccc3)cc2/C=N/NC(=O)c2ccncc2)cc1 | 87%
CC(C)=CCc1c2c(c(O)c3c1O[C@]14C(=C[C@@H]5C[C@H]1C(C)(C)O[C@@]4(C/C=C(/C)C(=O)O)C5=O)C3=O)CC(O)C(C)(C)O2 (stereo partly drawn) | -5.31% (active)
C=C(C)C(=O)O[C@H]1C[C@@]2(C)OC(=CC2=O)/C(CO)=C\[C@H]2OC(=O)C(=C)[C@H]12 | -38.5% (active)
COc1ccc(-c2nnc(SCc3ccc(O)c4ncccc34)o2)cc1 | 45.8%
Nc1ccc(-c2nnc(SCc3ccc(O)c4ncccc34)n2-c2ccccc2)cc1 | 36.5%
CC(C)N=C(N/C(N)=N/c1nc2ccccc2s1)NC(C)C | 49.5%
CN1CCN(Cc2ccc(NC(=O)c3cncc(C#Cc4cnc5ccc(NC6CCOCC6)nn45)c3)cc2C(F)(F)F)CC1 | -37.8% (active)
COc1cc(/C=C/C(=O)c2ccc(NC(=O)CSc3nnc(-c4ccc5nc(-c6ccccc6)[nH]c5c4)o3)cc2)cc(OC)c1OC | 36.8%
CC(=O)c1ccc(NC(=O)COc2ccc(C3SCC(=O)N3c3ccc(Br)cc3)cc2)cc1 (stereo not drawn) | 77%
COc1ccc(Cn2cc3c(c2-c2ccccc2)CCCc2cnoc2-3)cc1 | 21.1%
O=C(CSc1ccc(-c2nc3ccccc3[nH]2)cn1)N1CCN(c2ccccc2F)CC1 | 52.5%
